# Screening results (PubChem BioAssay)
# An excerpt weighted towards active compounds, which were near 2.5% of everything screened.
# LGR2 inh: inhibitors of bursicon-induced Drosophila LGR2 receptor cAMP signaling; HEK293 LGR2, CRE-luciferase, bursicon-stimulated, 4 h; inhibition, % at 9.99 µM; actives 0.35% (n = 380,000); AID 720647;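 active = drop in luminescence signal, shown as inhibition above about 50% in the replicate tests, limit read from the data, passing the limit was not always enough; inconclusive = probably only some replicates passing the limit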;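 note: agonist challenge used bursicon conditioned medium at about half maximal strength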
# EWS-Fli inh: EWS/Fli transcriptional activity inhibition; A673 NR0B1-luciferase reporter, viability-normalised; inhibition, % at 12.6 µM; actives 0.67% (n = 350,000); AID 651661;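 active = mean inhibition of at least 50% after viability correction, with every replicate also passing that limit; inconclusive = mean reaches 50% but only one of two replicates passes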;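 note: firefly luciferase signal divided by Alamar Blue viability fluorescence both relative to DMSO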
# TWEAK-Fn14 inh: TWEAK-Fn14 signaling inhibition; TWEAK-stimulated Fn14 reporter cells, luciferase luminescence, 8 h; inhibition, % at 10 µM; actives 2% (n = 360,000); AID 1159606; in the data active = inhibition above about 50%
# TROY NFkB inh: inhibitors of TROY-dependent NF-kB signaling; actives 0.98% (n = 360,000); AID 1347056; inhibition, % at 10 µM; Q293 LMP1-TROYcd NF-kB luciferase reporter, 4 h;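 active = compounds whose plate-normalised and pattern-corrected inhibition of the luciferase reporter signal at the single screening dose is 50% or more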
# EBV LMP1 NFkB: Epstein-Barr LMP1 NF-kappaB reporter inhibition | AID 504558 | LMP1-induced NF-kappaB luciferase reporter cells, luminescence | inhibition, % at 12.5 µM | actives 0.69% (n = 350,000); in the data active = inhibition above about 41%; inconclusive = no clear call, values can overlap the other calls;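 note: 0% = neutral control wells and 100% = reference inhibitor control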
# * marks the source's active call; other numbers are inactive results; ? = inconclusive; · = not tested or not shown; ! = a repeat was not active.
SMILES,LGR2 inh,EWS-Fli inh,TWEAK-Fn14 inh,TROY NFkB inh,EBV LMP1 NFkB
O=C(NCc1ccco1)C1CCN(C(=O)c2ccc(Cl)cc2)CC1,·,-8,-3,-12,2
O=C(/C=C/c1cccs1)NC(=S)Nc1ccc(S(=O)(=O)Nc2ccccc2C(F)(F)F)cc1,11,1,9,52*,4
COc1cc(Br)cc(/C=C/c2ccc3cccc(O)c3n2)c1OC,-2,21,0,-27,9
O=C(O)C[C@H]1C[C@@H]2c3cc(NC(=O)c4cccnc4)ccc3O[C@@H]2[C@H](CO)O1,6,-6,·,·,·
N=c1c[n+](N2CCOCC2)[n-]o1,10,-8,72*,15,3
COc1ccc(NS(=O)(=O)c2ccc3nc(COc4cccc5ccccc45)[nH]c3c2)cc1,-79,·,59*,38,-5
COC(=O)C[C@@H]1C[C@H]2c3cc(NC(=O)Nc4ccc(F)cc4)ccc3O[C@H]2[C@H](CO)O1,24,-3,·,·,·
O=C(NCC[C@H]1CC[C@@H](NS(=O)(=O)c2ccc(F)cc2)[C@@H](CO)O1)Nc1ccc(F)cc1,-14,-14,·,·,·
COc1ccc(Nc2oc(COc3ccccc3F)nc2C#N)cc1,8,3,57*,-31,23
CN(C)c1ccnc2sc(C(N)=O)c(N)c12,34,·,29,-21,56*
Cc1ccc(S(=O)(=O)N[C@H]2C=C[C@@H](CC(=O)N3CCc4ccccc4C3)O[C@H]2CO)cc1,20,6,·,·,·
C[C@@H]1CN([C@H](C)CO)C(=O)c2cccc(NC(=O)Nc3ccc4c(c3)OCO4)c2O[C@H]1CN(C)S(C)(=O)=O,-16,-6,·,·,·
Cn1c2ccccc2c(=O)c2cc(C#CC3(O)CCCCC3)ccc21,82*,68*,90*,88*,11
O=C(C[C@@H]1CC[C@H]2[C@@H](COC[C@@H](O)CN2Cc2nccs2)O1)NCc1ccc(F)cc1,-4,-1,·,·,·
C[C@@H]1CN([C@@H](C)CO)C(=O)Cc2cc(NC(=O)c3ccncc3)ccc2O[C@H]1CN(C)CC1CC1,-12,-1,·,·,·
Cc1ccc(/C=N/N2CCN(C3c4ccccc4-c4ccccc43)CC2)s1,·,-7,62*,54*,-3
Cc1cc(C)cc(OCC(=O)Nc2cccc(-c3nnc(-c4ccco4)o3)c2)c1,34,·,68*,57*,14
COc1cc(/C=C/C(=O)N2CCC=CC2=O)cc(OC)c1OC,100*,70*,92*,40,22
COc1cccc(-c2ccc(C3[C@@H]4CN(S(=O)(=O)Cc5ccccc5)C[C@H]3N4)cc2)c1 (some centres not stated),-1,5,·,·,·
CC(C)(C)c1ccc(C(=O)CC(=O)c2cc(Cl)ccc2O)cc1,·,·,-6,-37,6
Cc1ccc(NC(=O)COc2ccccc2[N+](=O)[O-])nc1,54*,-117,58*,43,10
COc1ccc(C(=O)N2CCC(C(=O)Nc3ccc4c(c3)OCCO4)CC2)cc1,·,·,79*,48,20
Cc1ccc(S(=O)(=O)Nc2ccc3c(c2)C(=O)N([C@H](C)CO)C[C@@H](C)[C@@H](CN(C)C(=O)Nc2c(C)noc2C)O3)cc1,3,-1,·,·,·
CCOC(=O)Cc1ccc(Nc2nc(NC)nc3ccsc23)cc1,-52,1,-9,1,·
CO[C@@H]1CN(C)C(=O)c2cc(NC(C)=O)ccc2OC[C@@H](C)N(Cc2cccnc2)C[C@@H]1C,-25,4,·,·,·
SMILES,LGR2 inh,EWS-Fli inh,TWEAK-Fn14 inh,TROY NFkB inh,EBV LMP1 NFkB
O=C(C[C@@H]1CC[C@H]2[C@@H](COC[C@@H](O)CN2S(=O)(=O)c2cccc(Cl)c2)O1)N1CCOCC1,-9,-11,·,·,·
COc1ccc(NC(=O)Nc2cccc3c2O[C@H](CN(C)S(=O)(=O)c2cn(C)cn2)[C@@H](C)CN([C@@H](C)CO)C3=O)cc1,27,-1,·,·,·
CCON1C(=O)C2(CCCCC2)C(=O)C12C=CCCC2 (configuration not stated),28,0,9,-4,85*
COc1cccc2c1C(CCCC(=O)O)CCC2 (configuration not stated),2,2,0,-3,-4
Cc1ccc(C(=O)NC(C#N)=C(Cl)Cl)cc1,106*,77*,·,·,·
O=[N+]([O-])c1ccc(/C=N\NS(=O)(=O)c2ccc(F)cc2)o1,-5,·,84*,19,-2
Nc1nc2ccccc2n1C(=O)c1ccc(F)cc1,31,31,61*,24,7
Cn1c(=O)c(/C=C/c2ccccc2)nc2ccccc21,-17,-25,-6,-46,-28
O=C(/C=C/c1cccc(Cl)c1)c1ccc([N+](=O)[O-])o1,86*,77*,101*,76*,-19
CN(CC(=O)NCCCN1CCOCC1)S(=O)(=O)c1ccc(Br)cc1,·,·,63*,·,0
COc1ccc(CNC(=O)Nc2nnc([C@H]3C[C@H](O)[C@@H](CO)O3)s2)cc1,-17,6,-3,-15,·
C=C1C(C(=O)N2CCOCC2)C1C(=O)N1CCOCC1 (configuration not stated),-5,2,78*,57*,-5
Cc1ccc(-c2ccc3c(c2)O[C@H](CN(C)Cc2ccncc2)[C@@H](C)CN([C@@H](C)CO)S3(=O)=O)cc1,-7,72*,·,·,·
C[C@@H]1CN([C@@H](C)CO)C(=O)c2cc(NC(=O)c3ccncc3)ccc2O[C@@H](C)CCCCO[C@H]1CN(C)Cc1ccccc1,-13,·,·,·,·
Cc1cccc(S(=O)(=O)N2C[C@@H]3N[C@H](C2)C3c2ccc(-c3cccc(C#N)c3)cc2)c1 (some centres not stated),0,-7,·,·,·
CC(=O)Nc1ccc(S(=O)(=O)Nc2nc3ccccc3nc2N2CCc3ccccc3C2)cc1,-92,-32,15,-13,-9
c1cc2[nH]snc2c2nc(C3CC3)nc12,·,·,62*,40,27
O=C(Nc1ccc(F)c(Cl)c1)C1CCCCC1,-2,-28,-13,-33,0
COc1cc(NC(=O)c2cnc(N)o2)cc(C(=O)Nc2cccc(C(F)(F)F)c2)c1,6,21,57*!,25,26
O=C(CSc1cccc2cccnc12)N1CCCC1,·,·,67*,-24,-2
C=CCC[C@H](Cc1ccc(F)cc1)C(=O)OC[C@@H](Cc1c[nH]c2ccccc12)NC(=O)[C@H](CC=C)CC(=O)N(CCO)Cc1ccccc1,19,6,89*,38,13
CN1[C@@H]2c3ccc(-c4ccc(F)cc4)c(=O)n3C[C@H]1[C@H](CO)[C@H]2C(=O)NC1CCCCC1,-12,2,·,·,·
CCC(=O)Nc1ccc2c(c1)C(=O)N(C)C[C@@H](OC)[C@@H](C)CN(Cc1cncnc1)[C@@H](C)CO2,9,2,·,·,·
CC(=O)OC(CC(=O)O)C[N+](C)(C)C (configuration not stated),5,-7,-21,12,-5
Cc1ccc(NC(=O)/C=C/c2ccc([N+](=O)[O-])s2)c(C)c1,23,71*,91*,4,84*
O=C(CSc1ccccn1)Nc1nc2ccccc2s1,-53,·,-9,-35,-13
CC(C)NC(=O)N(C)C[C@@H]1Oc2ccc(NC(=O)Cc3ccccc3)cc2C(=O)N([C@@H](C)CO)C[C@@H]1C,3,1,·,·,·
